# Screening results from PubChem.
# The list is not random: actives were taken first. Their share in the collection is about 5.1%.
# S1P4 antagonist – human S1P4 receptor antagonism; S1P4-expressing cells, antagonist mode, reporter read-out; 220,000 compounds, 0.26% hits; AID 1510; inhibition, % at 4.98 µM; in the data active = inhibition above about 29%;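 also: 0% = wells stimulated with agonist and 100% = vehicle wells without agonist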
# Target sequence (O95977 whole entry, looked up): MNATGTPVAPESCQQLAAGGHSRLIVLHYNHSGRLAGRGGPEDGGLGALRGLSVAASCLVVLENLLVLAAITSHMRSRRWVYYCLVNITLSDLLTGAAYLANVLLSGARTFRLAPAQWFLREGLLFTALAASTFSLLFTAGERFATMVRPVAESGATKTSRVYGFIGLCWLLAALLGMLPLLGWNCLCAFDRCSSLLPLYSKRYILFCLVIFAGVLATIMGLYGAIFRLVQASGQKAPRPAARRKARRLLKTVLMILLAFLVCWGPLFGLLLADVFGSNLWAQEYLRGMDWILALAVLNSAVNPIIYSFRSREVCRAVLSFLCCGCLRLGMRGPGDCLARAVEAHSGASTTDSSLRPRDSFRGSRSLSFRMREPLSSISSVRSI
# ROMK primary – modulates human ROMK potassium channel activity; Tet-inducible ROMK, thallium flux fluorescence; actives lie on both sides; 130,000 compounds, 2% hits; B-score at 10 µM; P48048;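 active = signal ratio slope over the read window, or its plate-corrected B-score, at least 3 SD from the plate mean, either direction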;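 also: B-score of the F/F0 ratio slope over 7 to 12 s after thallium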
# S1P3 antag – blocks the human S1P3 receptor; 170,000 compounds, 0.27% hits; inhibition, % at 4.98 µM; CHO S1P3 NFAT-BLA reporter, FRET fluorescence, antagonist mode;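 active = inhibition above the plate cutoff, the mean inhibition of test wells on that plate plus 3 SD, cut at about 28% in these data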;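 also: cells challenged with S1P at its EC80 of 0.8 µM; blue over green emission ratio from cleaved BLA substrate after 4 h stimulation; 0% = S1P-stimulated wells and 100% = unstimulated DMSO-only wells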
# Target sequence (Q99500 whole entry, looked up): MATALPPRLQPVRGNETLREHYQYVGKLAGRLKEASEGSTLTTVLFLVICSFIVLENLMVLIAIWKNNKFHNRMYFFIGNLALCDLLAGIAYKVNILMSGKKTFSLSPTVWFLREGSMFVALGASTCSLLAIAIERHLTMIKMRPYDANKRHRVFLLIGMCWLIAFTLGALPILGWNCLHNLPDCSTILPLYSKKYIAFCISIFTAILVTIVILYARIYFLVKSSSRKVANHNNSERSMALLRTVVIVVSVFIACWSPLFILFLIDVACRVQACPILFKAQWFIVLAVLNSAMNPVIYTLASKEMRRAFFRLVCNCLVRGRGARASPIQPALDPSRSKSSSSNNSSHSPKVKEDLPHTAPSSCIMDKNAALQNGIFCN
# RAM inhibit – yeast RAM network inhibition; inhibition, % at 50 µM; 190,000 compounds, 1.8% hits; S. cerevisiae dse1pr::URA3 reporter, 5-FOA growth OD615, 2 d; analog-sensitive cbk1-as2 kinase mutant strain;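 active = inhibition above a set limit, 3 SD over mean compound inhibition, cut at about 8.4% in these data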;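 also: 0% = DMSO-only wells with no growth and 100% = 10 µM 1-NA-PP1 full growth; inhibition rescues growth on 5-FOA so higher OD means more RAM inhibition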
# S1P4 agonist – human S1P4 receptor agonism | O95977 | S1P4-expressing cell line, agonist reporter assay | activation, % at 4.98 µM | 220,000 compounds, 0.35% hits | AID 1509; in the data active = activation above about 11%;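 also: 0% = DMSO vehicle and 100% = reference agonist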
# KCC2 mod – modulates chloride dependent transport by human KCC2 | Q9H2X9 | KCC2 cells, thallium flux FluoZin-2 fluorescence | B-score of Tl+ flux slope (higher = more flux/activation; lower = inhibition) at 10 µM | 190,000 compounds, 2.2% hits;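 active = thallium flux slope and its plate-corrected score both differing from the plate sample mean at a set confidence after two filtering rounds, in either direction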;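 also: slope of fluorescence scaled to starting intensity during 10 to 20 s after thallium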
# KCC2 sec1 – confirmation of human KCC2 transport modulators; shares compounds with KCC2 mod; HEK293-KCC2, thallium flux, FluoZin2 fluorescence; hits give high values; normalised thallium flux (F/F0 slope) at 10 µM; 3,700 compounds, 15% hits;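 active = thallium flux slope above the same plate's solvent-only control mean plus 3 SD; inconclusive = the two replicate wells disagree; inactive = no significant difference from solvent-only control wells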
# KCC2 bumet counter – thallium flux despite bumetanide block in KCC2 cells, secondary assay 3 | shares compounds with KCC2 mod | HEK293-KCC2 + bumetanide/ouabain, thallium flux FluoZin2; hits give high values | normalized thallium flux at 10 µM | 3,700 compounds, 49% hits;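 active = thallium entry rate above the same plate's blocked-transporter control wells by more than 3 SD; inconclusive = the two repeat wells disagree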;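 also: raw slope of fluorescence over initial fluorescence between 10 and 20 s after thallium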
# KCC2 secondary2 – confirmation of human KCC2 transport modulators | shares compounds with KCC2 mod | HEK293-KCC2, thallium flux FluoZin2 fluorescence; actives lie on both sides; F/F0 rise rate, 10–20 s post-thallium | normalized thallium flux at 10 µM | 3,700 compounds, 23% hits | AID 1715;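 active = thallium flux slope more than 3 SD above or below the plate's solvent-only control mean, mostly below; inconclusive = the two repeat wells disagreed; inactive = no significant shift from solvent-only controls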;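 also: raw slope with 0.1% DMSO as baseline and bumetanide as block control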
# HEK counter1 – counter-screen for KCC2 modulators: effect in parental HEK293 cells. shares compounds with KCC2 mod. thallium flux FluoZin2, ouabain; baseline-ratio fluorescence slope, 10–20 s after thallium. thallium flux rate (normalised fluorescence) at 10 µM. 3,700 compounds, 46% hits. AID 1716;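 active = thallium flux rate significantly above the same plate's solvent-only control wells, beyond their mean plus 3 SD; inconclusive = the two replicate wells gave conflicting results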
# KCC2 ouabain – KCC2 (human) modulation, ouabain retest; raw Tl+ flux slope (below DMSO = inhibition, above = activation) at 10 µM; shares compounds with KCC2 mod; AID 1717; 3,700 compounds, 48% hits; HEK293-KCC2, thallium flux FluoZin2 fluorescence; bidirectional: low = inhibitor, high = activator;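 active = thallium flux slope beyond 3 SD from same-plate DMSO control mean in most replicates, usually higher, sometimes lower; inconclusive = repeat tests gave conflicting results; inactive = no significant difference from controls in most replicates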;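 also: slope of initial-normalized fluorescence between seconds 10 and 20 after thallium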
# HEK counter2 – parental HEK flux effect, counter-screen 2 | shares compounds with KCC2 mod | thallium flux slope at 10 µM | AID 1718 | 3,700 compounds, 33% hits | HEK293 parental, thallium flux FluoZin-2 fluorescence slope;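 active = thallium flux slope above the same plate's solvent-control mean plus 3 SD in both duplicate wells; inconclusive = duplicate wells that disagreed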;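 also: run without ouabain in cells lacking the KCC2 cotransporter; slope of fluorescence scaled to its starting value between 10 and 20 s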
# Active calls of the source: *; ? = inconclusive; / = no result given.
SMILES,S1P4 antagonist,ROMK primary,S1P3 antag,RAM inhibit,S1P4 agonist,KCC2 mod,KCC2 sec1,KCC2 bumet counter,KCC2 secondary2,HEK counter1,KCC2 ouabain,HEK counter2
CCn1c(CNC(=O)c2ccccc2F)nnc1SCC(=O)NC1CCCCC1C (stereo unspecified),4.5,0.295,-12.0,1.1,-0.7,-0.335,/,/,/,/,/,/
Cc1nc(SCC(=O)Nc2c(C)nn(C)c2C)c2cnn(-c3ccccc3)c2n1,-11.6,/,/,0.1,0.2,-6.8*,0.00693,0.00638,0.0275,0.00636,0.0202,0.00927
Cc1nc(C(=O)NNC(=O)c2cccc(Cl)c2)c(C(F)(F)F)o1,-10.2,/,-1.0,/,2.9,11.3*,0.0126*,0.0192*,0.0328,?,0.0232,0.0115*
Cc1ccc(-c2cc(-c3ccccc3)c3c(N)c(S(C)(=O)=O)sc3n2)cc1,-2.1,0.703,/,2.7,1.3,/,/,/,/,/,/,/
COc1ccc(CCNC(=O)c2cc(-c3cc(Cl)cc(Cl)c3)oc2C)cc1,-22.5,/,/,7.5,2.2,/,/,/,/,/,/,/
O=C(NCC(c1cccs1)N1CCOCC1)c1ccccc1NS(=O)(=O)c1ccc(Cl)c([N+](=O)[O-])c1 (stereo unspecified),0.7,/,-8.1,0.9,0.3,-3.6*,0.00697,0.00481,0.0265*,0.00608*,0.0162*,?
Cc1cc(C)n(CCN(C)c2nc3nonc3nc2NC2CC2)n1,-20.1,0.69,-3.2,0.7,3.2,1.05,/,/,/,/,/,/
Cc1noc(NS(=O)(=O)c2ccc(N/C=C\C(=O)c3cccc4ccccc34)cc2)c1C,-1.5,/,4.0,5.2,-0.4,/,/,/,/,/,/,/
Cc1ccccc1-n1nnnc1SC(C)C(=O)NC1CCCc2ccccc21 (stereo unspecified),-10.3,/,1.8,2.0,0.9,-3.49*,0.00629,0.00451,0.0338,0.0037,0.0166*,0.0109
O=C(NC1(C(F)(F)F)N=C2SCCN2C1=O)c1cccnc1 (stereo unspecified),-2.6,0.019,0.7,0.0,0.5,0.676,/,/,/,/,/,/
Cc1ccc2c(Cl)cc(Cl)c(OCC(=O)NC(C)(C)C)c2n1,-9.3,-0.652,-3.2,-1.2,0.5,6.88*,0.0103,0.0309*,0.0304,0.0175*,0.0322*,?
Cc1cccc(NC(=O)Nc2cccc(C)n2)n1,0.3,-0.22,3.9,1.4,-2.5,-0.848,/,/,/,/,/,/
CCCC(=O)NC(Nc1cccc(C(F)(F)F)c1)C(Cl)(Cl)Cl (stereo unspecified),-18.9,/,/,0.6,-0.1,/,/,/,/,/,/,/
CN(Cc1ccccc1)C(=O)COC(=O)c1ccc(Cl)c(N)c1,-10.7,/,7.1,0.7,-2.0,-3.92*,0.00728,0.00569,0.0369,0.00403,0.0158*,0.0104
O=C(N/C(=C\c1ccc(Br)cc1)C(=O)N1CCCC1)c1ccccc1F,1.3,-0.135,-9.1,0.9,-0.2,-1.71,/,/,/,/,/,/
Cc1cc2cc(C)c(NCCNC(=O)c3cccs3)nc2cc1C,-1.7,0.206,-17.0,0.3,-1.0,/,/,/,/,/,/,/
COc1ccc2c(-c3ccccc3)cc(SC(C)C(N)=O)nc2c1 (stereo unspecified),2.8,-0.335,-2.7,0.8,-0.2,5.47*,0.00983,0.00805*,0.0336,0.0143*,0.0232,?
CSc1ncc(Cl)c(C(=O)Nc2nnc(SC/C=C/c3ccccc3)s2)n1,5.3,-1.23,/,4.8,0.6,28*,0.00652,0.0818*,0.0542*,0.0638*,0.0657*,0.0411*
CCN(CC)C(=O)C1=C(C)Nc2ncnn2C1c1cccnc1 (stereo unspecified),-23.2,-0.38,-10.6,-0.4,1.9,0.718,/,/,/,/,/,/
Cc1noc(C)c1CSCC(=O)OCC(=O)NC1CCCCC1,-26.6,0.72,/,1.3,0.6,/,0.00675,?,0.0301,0.00723,0.0183,0.0114
O=C(COc1ccc(Cl)cc1Cl)OCC(=O)N1CCCc2ccccc21,-2.2,/,-9.0,7.6,0.1,0.0016,/,/,/,/,/,/
CC(C)(C)C1CCc2sc(C(=O)NNC(=O)CCl)cc2C1 (stereo unspecified),9.7,-0.094,-10.8,3.9,0.6,3.27*,0.00713,0.0168*,0.0302,0.0166*,?,0.0141*
C=CCn1c(O)c(N=NC(=S)Nc2cccc(OC)c2)c2ccccc21,6.6,0.466,-7.1,6.4,0.1,70.7*,0.0202*,0.109*,0.0308,0.041*,0.0521*,0.0134*
CN(C)S(=O)(=O)c1cccc(NC(=S)N/N=C/c2ccco2)c1,-12.4,/,-2.8,/,1.8,6.27*,0.00671,0.00753*,0.0267,0.00937*,0.0193,0.0118*
COC(=O)c1ccc(NC(=O)CCN2CCN(Cc3ccccc3)CC2)cc1,-11.0,/,/,0.1,0.0,-1.95,/,/,/,/,/,/
SMILES,S1P4 antagonist,ROMK primary,S1P3 antag,RAM inhibit,S1P4 agonist,KCC2 mod,KCC2 sec1,KCC2 bumet counter,KCC2 secondary2,HEK counter1,KCC2 ouabain,HEK counter2
O=C(NC(=S)NNC(=O)[C@H]1C[C@@H]1c1ccccc1)c1cccc(F)c1,-11.2,/,-4.6,/,-0.4,67.4*,0.00873,0.086*,0.0599*,0.0608*,0.0673*,0.0502*
Cc1cc(C)n(-c2cc(N3CCN(C(=O)c4cccc(F)c4)CC3)ccc2[N+](=O)[O-])n1,-1.1,-0.663,-14.0,0.7,-1.0,-1.16,/,/,/,/,/,/
CCOC(=O)C1=C(C)N(C2CCCCC2)C(=O)C1,-2.8,0.749,14.0,0.1,1.4,/,/,/,/,/,/,/
CC(=O)Nc1sc2c(c1C#N)CCCCC2,1.0,/,12.4,-1.9,1.4,6.06*,0.00962,0.00731,0.0299,0.00758,0.066,?
COC(=O)[C@@H](NC(=O)O[C@@H]1C(=O)c2cc(Br)ccc2O[C@H]1c1cccc(OC)c1)C(C)C,12.8,-1.62,-7.5,3.8,0.1,9.3*,0.00635,0.0127*,0.0299,0.0148*,?,?
CCCOc1ccc(-c2csc(NC(=O)CN3C(=O)CCC3=O)n2)cc1,-2.3,/,4.0,4.5,-1.4,1.15,/,/,/,/,/,/
CCN1C(=O)/C(=C\C(=O)c2cccs2)c2cc(Br)ccc21,6.1,-2.22,8.0,7.4,0.0,0.228,/,/,/,/,/,/
Cc1cc(C)c2c(NC(=O)CCl)nn(C)c2n1,-4.7,0.266,-32.6,-0.3,0.7,-0.13,/,/,/,/,/,/
CN(Cc1ccccc1)S(=O)(=O)c1ccc(Cl)c(C(=O)NCCc2ccccn2)c1,-1.0,0.527,-12.3,-0.1,0.0,-4.38*,0.00732,0.00497,0.0182*,0.00676,0.012*,0.00915
O=c1cnc2cc([N+](=O)[O-])ccc2[nH]1,-10.5,1.12,-14.8,0.5,-0.8,0.631,/,/,/,/,/,/
O=C(Cn1cc(C(F)(F)F)ccc1=O)N/N=C/c1ccccc1,1.3,-0.882,5.7,-0.4,1.8,-0.174,/,/,/,/,/,/
